± gives the standard deviation of the averaged measurements. Over roughly 33,000 sequences, “E-score (dimensionless, -0.5 to 0.5)” has its median near -0.049; the highest 2% begin near 0.37. The sample as a whole holds a higher share of the highest values than the screen did.
These sequences were tested on T1, PmTbr T-box DNA-binding domain (GST fusion) (assay: PBM E-score of 8-mer (E-score (dimensionless, -0.5 to 0.5)); Tbr is Tbrain of the sea star Patiria miniata (Pm) or the sea urchin Strongylocentrotus purpuratus (Sp); higher = stronger binding preference). Details: the construct has about 5 more residues each side.
T1 sequence: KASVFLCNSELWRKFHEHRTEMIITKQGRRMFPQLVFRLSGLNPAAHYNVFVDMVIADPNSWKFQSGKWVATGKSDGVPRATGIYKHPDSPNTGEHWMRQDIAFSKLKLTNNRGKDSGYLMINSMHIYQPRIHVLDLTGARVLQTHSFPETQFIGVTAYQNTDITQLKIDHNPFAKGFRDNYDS
Procedure, shortened: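 Expression of GST-fused Tbr T-box DNA-binding domains, each holding the full T-box plus roughly five flanking residues, was carried out in BL21 E. coli at 20 °C, with purification by glutathione affinity chromatography. Universal Agilent arrays made double-stranded by primer extension were incubated with the protein at 200 nM in PBS (pH 7.5), then scanned and quantified. All ungapped 8-mers were scored from probe intensities, and each received an enrichment E-score from the Universal PBM Analysis Suite, averaged over duplicate arrays.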

| Sequence | PBM E-score of 8-mer |
| --- | --- |
| TGTCAACA | 0.378 ± 0.0046 |
| CTCGACAC | 0.387 ± 0.029 |
| GACCCTTA | -0.0822 ± 0.0071 |
| ATCACAGA | 0.129 ± 0.011 |
| CGCCAAGC | 0.0166 ± 0.082 |
| AGTGCTAA | 0.421 ± 0.012 |
| TGCGCGAA | 0.307 ± 0.017 |
| GTGCGAGA | 0.43391 ± 0.00018 |
| GCCACACA | 0.279 ± 0.031 |
| CGGTGTGC | 0 ± 0.12 |
| ATCGACAG | 0.236 ± 0.032 |
| CGAGGTTA | 0.0486 ± 0.017 |
| CGTGGCTA | -0.139 ± 0.056 |
| AGGCCCCC | -0.332 ± 0.014 |
| AAAACATT | -0.0945 ± 0.013 |
| AGGGGGGC | -0.222 ± 0.034 |
| CACCTCTC | 0.419 ± 0.023 |
| CGACCAAC | 0.00547 ± 0.043 |
| GTAAGCAA | -0.113 ± 0.031 |
| ACTGAACG | -0.315 ± 0.091 |
| CCACGCTA | -0.0567 ± 0.028 |
| ACCACCTG | 0.262 ± 0.056 |
| CGGCAATA | -0.0175 ± 0.065 |
| GGGGGTCA | -0.0111 ± 0.17 |
| CAATCGCC | -0.0698 ± 0.068 |

| Sequence | PBM E-score of 8-mer |
| --- | --- |
| AAAAGTGC | 0.2475 ± 0.00082 |
| GCGCGCGA | 0.2759 ± 0.00057 |
| ATAACACA | 0.3597 ± 0.0034 |
| GACCTCTA | -0.259 ± 0.07 |
| GCTGTCAC | 0.3624 ± 0.0017 |
| AGGCTTGG | -0.2 ± 0.011 |
| GAGTTGCC | 0.0293 ± 0.068 |
| CGCTGTTA | 0.0368 ± 0.0067 |
| CTGTCAAC | 0.338 ± 0.011 |
| GGTGCAAA | 0.393 ± 0.0071 |
| GGGTGGCA | 0.322 ± 0.024 |
| GCGTGTAA | 0.0292 ± 0.033 |
| CTGTCACA | 0.4 ± 0.0052 |
| AGTGCCAC | 0.287 ± 0.014 |
| GGGTGCAA | 0.31 ± 0.0046 |
| ACCTGTGC | 0.0647 ± 0.0069 |
| AACAGCCC | -0.015 ± 0.027 |
| AGACAGGC | -0.103 ± 0.03 |
| CAGTAAAC | -0.125 ± 0.0037 |
| CCACTTAG | -0.0105 ± 0.01 |
| ATGGCACG | 0.189 ± 0.041 |
| GCCAAGCA | -0.0191 ± 0.018 |
| ACCGACAT | 0.0334 ± 0.031 |
| TAATTCAA | -0.292 ± 0.037 |
| GCTTAAGC | -0.292 ± 0.0039 |

| Sequence | PBM E-score of 8-mer |
| --- | --- |
| CCACCCCC | 0.00912 ± 0.024 |
| AGGCAGCG | -0.0107 ± 0.078 |
| AACCTTAG | -0.0923 ± 0.0088 |
| CCACCACA | 0.117 ± 0.02 |
| CACCTGTC | 0.4274 ± 0.0023 |
| CTATCACA | 0.305 ± 0.009 |
| ACATTAGG | 0.0856 ± 0.037 |
| ACACGTTG | 0.374 ± 0.0049 |
| AAACATTG | -0.0327 ± 0.00054 |
| AAAGACCG | -0.149 ± 0.032 |
| CCAGTGCG | 0.133 ± 0.074 |
| AGTGACAT | 0.309 ± 0.017 |
| AACACGTA | 0.34 ± 0.024 |
| ATCAGAAT | -0.106 ± 0.065 |
| GCTAACAC | 0.43 ± 0.0048 |
| AAACTATC | -0.215 ± 0.063 |
| ACGAGGTC | -0.113 ± 0.027 |
| GCTACGAC | 0.00882 ± 0.05 |
| CACCTACG | 0.412 ± 0.0089 |
| CCGGAGAA | -0.00469 ± 0.1 |
| CTCTAAGA | -0.271 ± 0.053 |
| AATGATCG | -0.0804 ± 0.013 |
| GATTGCCC | -0.0679 ± 0.024 |
| ACTTTTTC | 0.124 ± 0.02 |
| CAGTGACG | 0.134 ± 0.011 |

| Sequence | PBM E-score of 8-mer |
| --- | --- |
| CTCTGAGC | -0.0449 ± 0.047 |
| AATATAAA | -0.136 ± 0.075 |
| ACACCTAT | 0.4662 ± 0.00073 |
| GACACATC | 0.372 ± 0.0069 |
| AACCTTGC | 0.060455 ± 2.1e-05 |
| AGAGCAAA | -0.099 ± 0.029 |
| GTGTTAAA | 0.429 ± 0.021 |
| AGAGTACC | -0.132 ± 0.064 |
| CTATTATC | -0.101 ± 0.018 |
| TACACCGA | 0.042 ± 0.083 |
| GGAGGTGA | 0.4036 ± 0.0026 |
| ATAAGGTC | -0.146 ± 0.021 |
| CGGCCAGA | -0.215 ± 0.011 |
| CCAACACC | 0.443 ± 0.011 |
| AGAGGGTG | 0.383 ± 0.011 |
| GCCATGTA | -0.101 ± 0.045 |
| ACAGCTCA | 0.237 ± 0.0098 |
| TCCGCACA | 0.104 ± 0.058 |
| CGCACCGC | 0.222 ± 0.063 |
| ACTCAGAC | 0.0474 ± 0.069 |
| GGGGTGAC | 0.3431 ± 0.0017 |
| CGTGCTCC | -0.172 ± 0.017 |
| CAATCGCG | 0.269 ± 0.026 |
| GGAACTCC | -0.22 ± 0.083 |
| AACAACTG | 0.236 ± 0.0091 |

| Sequence | PBM E-score of 8-mer |
| --- | --- |
| ATAGTGTA | 0.0192 ± 0.0016 |
| CTGGCACC | 0.411 ± 0.018 |
| CTCGCACC | 0.4721 ± 0.0042 |
| ACACACAA | 0.0649 ± 0.066 |
| CGGCCTAA | -0.0861 ± 0.036 |
| GGAGGTCA | 0.0158 ± 0.0067 |
| GAGTGCGA | 0.4088 ± 0.00055 |
| ACTAGCAC | 0.381 ± 0.013 |
| AGATGTGC | 0.163 ± 0.018 |
| ACACCCAA | 0.368 ± 0.035 |
| GGTTCATA | 0.0267 ± 0.028 |
| CGCACCTA | 0.422 ± 0.0048 |
| ACCACCTA | 0.205 ± 0.0085 |
| ACGGCTCT | -0.15 ± 0.033 |
| GGTGGCAC | 0.38829 ± 0.00023 |
| ATAGGCAT | -0.337 ± 0.021 |
| GGTGCCAC | 0.398 ± 0.015 |
| GACCTTCC | 0.0338 ± 0.01 |
| GACAATCC | 0.106 ± 0.018 |
| AAATAGGG | -0.0426 ± 0.12 |
| ATTGGCGA | 0.156 ± 0.027 |
| CACCTCGC | 0.458 ± 0.0073 |
| ATGTGCGG | 0.0803 ± 0.028 |
| CACTTCCG | 0.37 ± 0.013 |
| CATCCTCA | -0.0261 ± 0.11 |

| Sequence | PBM E-score of 8-mer |
| --- | --- |
| TATGCGAA | 0.157 ± 0.0088 |
| AAGTTGGA | -0.0116 ± 0.045 |
| GGTGCGAC | 0.462 ± 0.017 |
| ACCCCAGT | -0.138 ± 0.1 |
| CGAGGTCA | 0.0395 ± 0.11 |
| CGACCTGC | 0.196 ± 0.043 |
| ATAACAAA | -0.00818 ± 0.13 |
| CATCGCAG | 0.0526 ± 0.063 |
| CGGCCCTA | -0.249 ± 0.019 |
| AGTTAGCA | 0.32 ± 0.023 |
| TCGAAGCA | -0.141 ± 0.0046 |
| GCGCGAAC | 0.411 ± 0.017 |
| CGAAGGGA | 0.00651 ± 0.088 |
| GCTGTTAA | 0.199 ± 0.089 |
| AACGTGTC | 0.4102 ± 0.0015 |
| ACGGAAAT | -0.189 ± 0.071 |
| CATCGCGA | 0.15 ± 0.043 |
| AGGTGGCA | 0.436 ± 0.0087 |
| CACCTTTA | 0.404 ± 0.013 |
| CGCTAACC | 0.256 ± 0.017 |
| GGCTGGAA | -0.127 ± 0.064 |
| CACAGCTG | 0.296 ± 0.0054 |
| GTCGCACA | 0.353 ± 0.025 |
| GAGGAATA | -0.274 ± 0.02 |
| CGCAACAG | 0.0766 ± 0.031 |

| Sequence | PBM E-score of 8-mer |
| --- | --- |
| ACTGTCAG | 0.129 ± 0.034 |
| CACCTAAA | 0.368 ± 0.0085 |
| ACATATGA | 0.0313 ± 0.063 |
| ACTGCTGA | 0.181 ± 0.035 |
| ACGGCCTC | -0.166 ± 0.071 |
| CTCGTCCC | -0.303 ± 0.016 |
| ACTCTTTC | -0.00346 ± 0.013 |
| GCCACTAA | 0.153 ± 0.019 |
| CACATTGG | 0.281 ± 0.053 |
| CGCTTGAG | -0.0499 ± 0.011 |
| GAAGTGTC | 0.454 ± 0.0065 |
| CGTCACCC | 0.373 ± 0.021 |
| TACTTTCA | 0.0461 ± 0.077 |
| ACAACTGA | 0.172 ± 0.019 |
| ACCTACTG | 0.0087 ± 0.021 |
| ATTATCCG | -0.0296 ± 0.042 |
| ACTAGCAG | -0.0294 ± 0.074 |
| AGAGAAAG | 0.0684 ± 0.065 |
| CTTGCGAA | 0.328 ± 0.029 |
| AGCGGGTG | 0.308 ± 0.017 |
| CCTTAACG | 0.00703 ± 0.089 |
| CAGCGCTG | 0.0573 ± 0.064 |
